Most compounds without a hit are left out; they make up all but 2.6% or so of the library.
LGR2 antag = inhibitors of bursicon-induced LGR2 CRE-luciferase signal, primary screen, cell-based, HEK293, CRE-luciferase reporter, bursicon stimulation. bursicon-stimulated, 4 h. inhibition, % at 9.99 µM. 0.35% of 380,000 active. AID 720647, 2013;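 active means drop in luminescence signal, shown as inhibition above about 50% in the replicate tests, limit read from the data, passing the limit was not always enough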;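 further: agonist challenge used bursicon conditioned medium at about half maximal strength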
TROY NFkB inh = inhibitors of TROY-driven NF-kB signaling, primary screen, Q293 LMP1-TROYcd cells, NF-kB luciferase, uHTS; Q293 LMP1-TROYcd NF-kB luciferase reporter, 4 h; inhibition, % at 10 µM; 0.98% of 360,000 active; AID 1347056, 2019;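 active means compounds whose plate-normalised and pattern-corrected inhibition of the luciferase reporter signal at the single screening dose is 50% or more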
LMP1 NFkB inh = EBV LMP1-driven NF-kappaB luciferase reporter inhibitors, primary screen, cell-based, luminescence, single point; inhibition, % at 12.5 µM; AID 504558, 2011; 0.69% of 350,000 active; LMP1-induced NF-kappaB luciferase reporter cells; in the data active means inhibition above about 41%
EWS-Fli inh = EWS/Fli-driven NR0B1 reporter inhibitors, primary screen, A673 cells, NR0B1 luciferase, luminescence, MLPCN library; 0.67% of 350,000 active; inhibition, % at 12.6 µM; viability-normalised;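 active means mean inhibition of at least 50% after viability correction, with every replicate also passing that limit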;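 further: firefly luciferase signal divided by Alamar Blue viability fluorescence both relative to DMSO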
TWEAK-Fn14 inh = inhibitors of TWEAK-Fn14 signaling, primary screen, luciferase reporter cells, uHTS. TWEAK-stimulated Fn14 reporter cells, luciferase luminescence, 8 h. 2% of 360,000 active. inhibition, % at 10 µM. AID 1159606, 2016; in the data active means inhibition above about 50%
Large screens that a line does not name were inactive.

CN(c1cccc(Cl)c1)S(=O)(=O)c1cccc(C(=O)Nc2nc3ccccc3[nH]2)c1	LGR2 antag inconclusive, TWEAK-Fn14 inh 74
N#CC1=C(N)NC(SCc2ccc(Cl)cc2)=C(C#N)C12CCCCC2	none (no result: EWS-Fli inh)
O=C(c1ccc(Cl)cc1)N1CCN(c2ccnc3cc(Cl)ccc23)CC1	LMP1 NFkB inh 50
C/C(=N\NC(=O)c1ccc(Br)cc1)C1C(=O)c2ccccc2C1=O	none
Cc1ccc(OCCC(=O)OCC(=O)c2c(N)n(CC(C)C)c(=O)n(C)c2=O)cc1	LMP1 NFkB inh 72.2
CCCc1cc(=O)[nH]c(SCC(=O)Nc2ccc(Br)cc2Br)n1	TROY NFkB inh 68
C[C@H](CO)N1C[C@H](C)[C@H](CN(C)C(=O)C2CCCCC2)OCCCC[C@H](C)Oc2ccc(NC(=O)Cc3ccccc3)cc2C1=O	none (no result: TROY NFkB inh, LMP1 NFkB inh, TWEAK-Fn14 inh)
CC1=NN(c2nc(-c3ccc(C)cc3)cs2)C(=O)C1N=Nc1cccc(O)c1 (configuration not stated)	TWEAK-Fn14 inh 50
CCCNC(=O)N1[C@@H]2CNC[C@H]1C2c1ccc(-c2cccc(C#N)c2)cc1 (some centres not stated)	none (no result: TROY NFkB inh, LMP1 NFkB inh, EWS-Fli inh, TWEAK-Fn14 inh)
CCN1C(=O)[C@@H]2[C@@H](c3ccc(SC4CCCCC4)cc3)N3CCCC[C@@]3(C(=O)OC)[C@@H]2C1=O	TROY NFkB inh 63, TWEAK-Fn14 inh 61 (no result: LGR2 antag)
CSc1nc(-c2ccc(C)cc2)nc(C(Cl)Cl)n1	LMP1 NFkB inh 60 (no result: LGR2 antag, EWS-Fli inh)
CN1CCN(S(=O)(=O)c2ccc(Sc3nnnn3-c3ccccc3)c([N+](=O)[O-])c2)CC1	TWEAK-Fn14 inh 100 (no result: LGR2 antag)
Cc1ccc(S(=O)(=O)N2CCN(c3ccnc4cc(Cl)ccc34)CC2)cc1	TWEAK-Fn14 inh 51
C[C@@H]1CN([C@H](C)CO)C(=O)c2cccc(NS(=O)(=O)c3cn(C)cn3)c2O[C@@H]1CN(C)CC1CC1	none (no result: TROY NFkB inh, LMP1 NFkB inh, TWEAK-Fn14 inh)
CC1Cc2nc(SCC(=O)N3CCN(c4ccccc4)CC3)n(C)c(=O)c2S1 (configuration not stated)	LMP1 NFkB inh 77
O=C(CSCc1nc2ccccc2[nH]1)Nc1ccccc1	LMP1 NFkB inh 59 (no result: EWS-Fli inh)
CCOc1cc(OCC)cc(C(=O)N2CCC[C@@H]2C(=O)N2CCC[C@@H]2C(=O)NCc2cccc(OC)c2)c1	none (no result: TROY NFkB inh, LMP1 NFkB inh, TWEAK-Fn14 inh)
CN(C)C(=O)c1ccc(-c2ccccc2[C@H]2[C@@H](C#N)N(C(=O)C3CCCCC3)[C@@H]2CO)cc1	none (no result: TROY NFkB inh, LMP1 NFkB inh, TWEAK-Fn14 inh)
Clc1ccc(CNc2ncccn2)cc1	TWEAK-Fn14 inh 72
Nc1cccc2c1C(=O)N(C(=O)/C=C/c1ccc(F)cc1)C2=O	TWEAK-Fn14 inh 83.9
CCn1c(SCC(=O)N2CCN(c3ccccc3)CC2)nc2c(c1=O)SC(C)C2 (configuration not stated)	none
CN(C)S(=O)(=O)c1cccc(-c2cn3cc(Cl)ccc3n2)c1	none (no result: LGR2 antag, EWS-Fli inh)
COc1ccc(Nc2ncnc3c2cnn3-c2ccccc2)cc1OC	none
CCOC(=O)c1ccc2ncc(C(=O)OCC)c(Nc3ccc(N4CCOCC4)cc3)c2c1	LGR2 antag 55.5, TWEAK-Fn14 inh 53.0
COC(=O)c1ccsc1NC(=O)CCS(=O)(=O)c1ccc(Cl)cc1	none
CN(C)c1cccc(N(C)C)c1CNC(=O)NC(=O)c1c(F)cccc1F	none
O=C(NCCC1=CCCCC1)C1CCN(C(=O)Nc2ccccc2)CC1	TWEAK-Fn14 inh 110.0 (no result: LGR2 antag, EWS-Fli inh)
S=C(N/N=C/c1ccc2ncccc2c1)Nc1cccnc1	LGR2 antag inconclusive, LMP1 NFkB inh 55, TWEAK-Fn14 inh 56
O=C(O)c1cccc(NC(=S)N/N=C/c2cccc(O)c2)c1	LGR2 antag 63
COc1ccc2c3c([nH]c2c1)[C@@H](CO)N(S(=O)(=O)c1cn(C)cn1)CC31CN(CC2CCOCC2)C1	none (no result: TROY NFkB inh, LMP1 NFkB inh, TWEAK-Fn14 inh)
N#CC1c2ccccc2C=CN1C(=O)N(c1ccccc1)c1ccccc1 (configuration not stated)	TWEAK-Fn14 inh 94 (no result: LGR2 antag)
Cc1ccc([N+](=O)[O-])cc1N=Nc1c(-c2ccc([N+](=O)[O-])cc2)[nH]n(C(N)=S)c1=O	TROY NFkB inh 64.5, TWEAK-Fn14 inh 80.9 (no result: LGR2 antag, EWS-Fli inh)
O=C(NC1CCN(S(=O)(=O)c2ccccc2C(F)(F)F)CC1)c1ccco1	TWEAK-Fn14 inh 56
CC(=O)Nc1nc(C)c(-c2csc(Nc3cccc([N+](=O)[O-])c3)n2)s1	LMP1 NFkB inh 50, TWEAK-Fn14 inh 59 (no result: EWS-Fli inh)
O=C(Nc1cccc(Cl)c1)Nc1cccc(Cl)c1	none (no result: LGR2 antag, EWS-Fli inh)
CCCC(=O)NC(Nc1c(C)n(C)n(-c2ccccc2)c1=O)C(Cl)(Cl)Cl (configuration not stated)	none
COC(=O)C[C@H]1CC[C@H]2[C@@H](COc3ccc(NC(=O)c4ccc(C#N)cc4)cc3C(=O)N2C)O1	none (no result: TROY NFkB inh, LMP1 NFkB inh, TWEAK-Fn14 inh)
COc1ccc(NC(=O)N(C)C[C@H]2Oc3ccc(NS(=O)(=O)c4ccccc4)cc3CC(=O)N([C@H](C)CO)C[C@@H]2C)cc1	none (no result: TROY NFkB inh, LMP1 NFkB inh, TWEAK-Fn14 inh)
CO[C@H]1CN(C)C(=O)c2cc(NS(=O)(=O)c3cccc(F)c3)ccc2OC[C@H](C)N(Cc2cc(F)ccc2F)C[C@@H]1C	none (no result: TROY NFkB inh, LMP1 NFkB inh, TWEAK-Fn14 inh)
O=C1CSC(=S)N1/N=C/c1ccc(O)c(O)c1O	TWEAK-Fn14 inh 77.8 (no result: LGR2 antag, EWS-Fli inh)
O=C(CCCN1C(=O)/C(=C/c2ccccc2Cl)SC1=S)Nc1ccccn1	TROY NFkB inh 59.9, TWEAK-Fn14 inh 82.3 (no result: EWS-Fli inh)
CCN(Cc1ccccc1)S(=O)(=O)c1ccccc1Br	none
C=CCCC(=O)Nc1nc(C)c(-c2csc(Nc3cc(OC)ccc3OC)n2)s1	EWS-Fli inh 58
CC(C)c1ccc(OCCCN2CCC(C(O)(c3ccccc3)c3ccccc3)CC2)cc1	LGR2 antag 102.8 (no result: TROY NFkB inh, LMP1 NFkB inh, TWEAK-Fn14 inh)
CCC(NC(=O)Nc1ccc(O)cc1)(C(F)(F)F)C(F)(F)F	none (no result: LGR2 antag, EWS-Fli inh)
CCC(=O)N1CC(=O)N2[C@H](CO)[C@H](c3ccc(C#CC4CCCC4)cc3)[C@H]2C1	none (no result: TROY NFkB inh, LMP1 NFkB inh, TWEAK-Fn14 inh)
O=C(Nc1cccc(Cl)c1)c1cccc(Oc2ccc([N+](=O)[O-])cc2Cl)c1	TWEAK-Fn14 inh 82.1
O=C(Cc1ccccc1)Nc1nc2ccccc2[nH]1	TROY NFkB inh 64
CN1\C(=C/C=C/C=C/C=[N+](C)C)C(C)(C)c2ccccc21	EWS-Fli inh 66 (no result: LGR2 antag)
CCCCCCNC(=O)CC(c1ccccc1)c1cc(Br)ccc1O (configuration not stated)	LGR2 antag inconclusive, TROY NFkB inh 55.4 (no result: EWS-Fli inh)
O=C(Nc1nc2ccccc2[nH]1)c1ccc(Cl)cc1	LGR2 antag 57, EWS-Fli inh 53, TWEAK-Fn14 inh 69
NC(=O)COC(=O)c1ccccc1Nc1ccc(SC(F)F)cc1	none (no result: EWS-Fli inh)
Cc1ccc(NC(=O)c2cnc(N3CCN(c4ccccn4)CC3)c3ccccc23)c(Br)c1	TROY NFkB inh 68, TWEAK-Fn14 inh 93
Brc1ccc(N/N=C(/N=Nc2nn[nH]n2)c2ccccc2)cc1	LMP1 NFkB inh 58

Screening results as filed in PubChem BioAssay.
